Laboratory results: PubChem BioAssay (Tox21)
Unmarked numbers belong to inactive results. Results filed as inconclusive are left out. Entries that show only a call come without a potency. Active and inactive are the calls of the source. Unless noted, calls come from the whole dose curve.

Key:
[1] = Nuclear factor erythroid 2-related factor 2/antioxidant responsive element (Nrf2/ARE) small molecule agonists: qHTS cell viability counter screen in human keratinocytes (AID 1919968; active = well fitted curve in the direction sought with a large enough effect in the repeat runs; an effect the other way counts as inactive or inconclusive; note: nearly all actives have a fitted effect of over 55% in size; note: potency is the fitted concentration of half-maximal effect)
Outline: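 KeratinoSens HaCaT cells, 1,500/well, preincubated 5 h, then exposed to compounds in DMSO for 23 h at 37 C/5% CO2. Viability read as CellTiter-Fluor fluorescence after 1 h, in the same wells as the ARE-luciferase read.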

[2] = Nuclear factor erythroid 2-related factor 2/antioxidant responsive element (Nrf2/ARE) small molecule agonists: luciferase reporter gene qHTS assay in human keratinocytes (AID 1919969); note: nearly all actives have a fitted effect of over 35% in size
[3] = molecular target: Gonadotropin-releasing hormone receptor (Homo sapiens) (UniProt P30968); experiment: Human gonadotropin-releasing hormone receptor (GnRHR) small molecule agonists, calcium flux assay in GnRHR-HEK293 cells (AID 1920063); note: nearly all actives have a fitted effect of over 35% in size
Outline: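 HEK293 cells stably expressing human GnRHR were dye-loaded for 1 h at 37 C. Compound was added in agonist mode and fluorescence (Ex/Em 480/540) recorded kinetically for 3 min. Fifteen concentrations, triplicates.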

[4] = p53 small molecule agonists, cell-based qHTS assay with human liver microsomes (AID 1963577);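 note: p53 response element beta-lactamase reporter cells with liver microsomes plus NADPH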
Outline: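 p53RE-bla cells; 5 h settle, 37 C/5% CO2; cpd + HLM 0.5 mg/mL + NADPH 0.5 mg/mL (final); 16 h 37 C; LiveBLAzer 2 h RT dark; fluorescence readout.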

[5] = p53 small molecule agonists, cell-based qHTS assay with rat liver microsomes (AID 1963578)
Outline: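 Rat liver microsome activation: microsomes 0.5 mg/mL, NADPH 0.5 mg/mL final; p53RE-bla cells, 16 h 37 C; LiveBLAzer readout, 2 h RT dark.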

[6] = p53 small molecule agonists, cell-based qHTS assay with human liver microsomes: qHTS cell viability counter screen (AID 1963579); note: nearly all actives have a fitted effect of over 45% in size
Outline: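 Luminescent CellTiter-Glo read-out, 30 min at room temperature, gauged cytotoxicity in p53RE-bla cells exposed 16 h at 37 C to DMSO-dissolved compounds with metabolic activation by human liver microsomes and NADPH, each 0.5 mg/mL final.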

[7] = p53 small molecule agonists, cell-based qHTS assay with rat liver microsomes: qHTS cell viability counter screen (AID 1963580); note: nearly all actives have a fitted effect of over 45% in size
Outline: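 Viability is assessed in parallel with the p53 reporter read: HCT-116 p53RE-bla cells receive compounds plus rat microsomes and NADPH (0.5 mg/mL final apiece), incubate 16 h at 37 C, and then CellTiter-Glo luminescence is recorded.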

[8] = p53 small molecule agonists, cell-based qHTS assay: qHTS cell viability counter screen (AID 1963581); note: nearly all actives have a fitted effect of over 45% in size
Outline: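 p53RE-bla HCT-116 cells, compounds added 5 h after plating and incubated 16 h at 37 C. Cytotoxicity measured in the same wells as intracellular ATP by CellTiter-Glo luminescence after 30 min at room temperature.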

[9] = p53 small molecule agonists, cell-based qHTS assay (AID 1963582; active = well fitted activation curve with a large enough effect in the signal ratio in the repeat runs, not every such curve was filed as active; the % refers to the signal ratio)
Outline: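 p53RE-bla reporter cells, compounds added in DMSO after 5 h plating, incubated 16 h at 37 C. Beta-lactamase read via 2 h room-temperature LiveBLAzer B/G FRET substrate, fluorescence intensity.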

[10] = molecular target: 5-hydroxytryptamine receptor 2A (Homo sapiens) (UniProt P28223); experiment: 5-hydroxytryptamine receptor 2A (HTR2A) small molecule antagonists, cell-based qHTS assay (AID 1963586); note: nearly all actives have a fitted effect of over 45% in size
Outline: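 Antagonist-mode intracellular calcium assay: DOI (4 nM) added after 5 min compound pre-incubation at room temperature to dye-loaded HTR2A-CHO cells. Fluorescence followed for 3 min, sampled every second.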

[11] = molecular target: Muscarinic acetylcholine receptor M1 (Homo sapiens) (UniProt P11229); experiment: Cholinergic receptor muscarinic 1 (CHRM1) small molecule antagonists, cell-based qHTS assay (AID 1963588); note: nearly all actives have a fitted effect of over 40% in size
Outline: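 CHRM1-CHO calcium-flux assay, antagonist mode. Cells were seeded 18 h, dye-loaded 1 h at 37 C and given compound for 5 min at RT, then acetylcholine was added at 50nM. FDSS fluorescence was read 3 min; 15 concentrations, three runs.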

[12] = molecular target: Muscarinic acetylcholine receptor M1 (Homo sapiens) (UniProt P11229); experiment: Cholinergic receptor muscarinic 1 (CHRM1) small molecule agonists, cell-based qHTS assay (AID 1963589); note: nearly all actives have a fitted effect of over 35% in size
Outline: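 CHO cells stably expressing human CHRM1 were loaded with calcium dye for 1 h at 37 C, then compound was added in agonist mode. Intracellular calcium fluorescence was followed kinetically at 1 s intervals. Fifteen concentrations were tested in three independent runs.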

[13] = cAMP Responsive Elements (CRE) small molecule agonists, cell-based qHTS assay (AID 1963590)
Outline: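 CRE-bla HEK 293T cells, 2,000/well in DMEM with 10% dialyzed FBS and 25 mM HEPES, pre-incubated 18 h at 37 C, then exposed to compound 3 h at 37 C. Beta-lactamase reporter read with LiveBLAzer B/G FRET substrate after 2 h at room temperature.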

[14] = cAMP Responsive Elements (CRE) small molecule antagonists, cell-based qHTS assay (AID 1963591; active = well fitted inhibition curve with a large enough effect in the signal ratio in the repeat runs, not every such curve was filed as active; the % refers to the signal ratio)
Outline: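 CRE-bla HEK293T cells plated 18 h, then given compound plus NKH477 at 0.25 uM final for 3 h at 37C. Beta-lactamase reporter read with LiveBLAzer B/G FRET substrate after 2 h at room temperature.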

[15] = molecular target: Beta-2 adrenergic receptor (Homo sapiens) (UniProt P07550); experiment: Adrenergic beta2 receptor (ADRB2) small molecule antagonists, cell-based qHTS assay (AID 1963592); note: series mostly up to about 92 µM; nearly all actives have a fitted effect of over 50% in size
Outline: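 Cells (CHO, stable ADRB2 overexpression) incubated 18-20hr at 37C; compounds added from DMSO; agonist mix (1nM isoproterenol, 100uM IBMX, 25uM Ro-20-1724) added; 0.5hr RT; d2-cAMP and anti-cAMP-cryptate added; 1hr RT; 665/615 nm read.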

[16] = molecular target: D(2) dopamine receptor (Homo sapiens) (UniProt P14416); experiment: Dopamine D2 receptor (DRD2) small molecule agonists, cell-based qHTS assay (AID 1963594); note: nearly all actives have a fitted effect of over 35% in size
Outline: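 HEK293 cells stably expressing human DRD2, pre-treated with PDE inhibitor Ro20-1724 (0.1 mM final) and compound 10 min at room temperature, then stimulated with NKH477 (200nM […]) for 30 min. cAMP read by HTRF (665/620 nm).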

[17] = molecular target: D(2) dopamine receptor (Homo sapiens) (UniProt P14416); experiment: Dopamine D2 receptor (DRD2) small molecule antagonists, cell-based qHTS assay (AID 1963595; active = well fitted inhibition curve with a large enough effect in the signal ratio in the repeat runs, with a control signal flat; the % refers to the signal ratio)
Outline: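 HTRF cAMP read-out at 665 and 620 nm emission (340 nm excitation). Antagonist mode: compounds were tested against 12 nM quinpirole in DRD2-HEK293 cells, with 200 nM NKH477 raising cAMP and 0.1 mM Ro20-1724 blocking its breakdown.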

[18] = molecular target: 5-hydroxytryptamine receptor 2A (Homo sapiens) (UniProt P28223); experiment: 5-hydroxytryptamine receptor 2A (HTR2A) small molecule agonists, cell-based qHTS assay (AID 1963587); note: nearly all actives have a fitted effect of over 30% in size
Outline: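 CHO cells stably expressing human HTR2A, plated 18 h, loaded with calcium dye 1 h at 37 C. Agonist mode: compounds added and intracellular calcium fluorescence recorded kinetically for 2 min at 1 sec intervals.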

[19] = molecular target: Beta-2 adrenergic receptor (Homo sapiens) (UniProt P07550); experiment: Adrenergic beta2 receptor (ADRB2) small molecule agonists, cell-based qHTS assay (AID 1963593);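 note: CHO cells stably overexpressing human ADRB2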
Outline: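 CHO cells stably over-expressing ADRB2 were plated overnight at 37C, then dosed with compounds plus a stimulation mix containing 100uM IBMX and 25uM Ro-20-1724 for 0.5hr at room temperature. cAMP was measured by HTRF competition, 1hr.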

[20] = molecular target: KiSS-1 receptor (Homo sapiens) (UniProt Q969F8); experiment: Human kisspeptin (KISS1R) small molecule agonists, calcium flux assay in KISS1R-HEK293 cells (AID 1920064; active = well fitted curve in the direction sought with a large enough effect in the repeat runs; an effect the other way counts as inactive or inconclusive)
Outline: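 HEK293 cells stably expressing human KISS1R were loaded with calcium dye for 1 h at 37 C, then given compound; fluorescence (Ex/Em 480/540) was read kinetically for 3 min. Fifteen concentrations, triplicate.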

Gonadotropin-releasing hormone receptor (Homo sapiens), sequence (P30968 whole entry, looked up): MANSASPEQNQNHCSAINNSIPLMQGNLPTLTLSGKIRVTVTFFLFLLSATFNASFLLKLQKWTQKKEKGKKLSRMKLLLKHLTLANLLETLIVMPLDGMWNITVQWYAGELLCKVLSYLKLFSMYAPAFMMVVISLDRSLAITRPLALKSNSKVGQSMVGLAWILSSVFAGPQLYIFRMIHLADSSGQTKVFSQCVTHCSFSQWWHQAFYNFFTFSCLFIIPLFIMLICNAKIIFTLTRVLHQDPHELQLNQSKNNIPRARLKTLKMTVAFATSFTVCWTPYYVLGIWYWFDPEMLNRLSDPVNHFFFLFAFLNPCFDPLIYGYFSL
Beta-2 adrenergic receptor (Homo sapiens), sequence (P07550 whole entry, looked up): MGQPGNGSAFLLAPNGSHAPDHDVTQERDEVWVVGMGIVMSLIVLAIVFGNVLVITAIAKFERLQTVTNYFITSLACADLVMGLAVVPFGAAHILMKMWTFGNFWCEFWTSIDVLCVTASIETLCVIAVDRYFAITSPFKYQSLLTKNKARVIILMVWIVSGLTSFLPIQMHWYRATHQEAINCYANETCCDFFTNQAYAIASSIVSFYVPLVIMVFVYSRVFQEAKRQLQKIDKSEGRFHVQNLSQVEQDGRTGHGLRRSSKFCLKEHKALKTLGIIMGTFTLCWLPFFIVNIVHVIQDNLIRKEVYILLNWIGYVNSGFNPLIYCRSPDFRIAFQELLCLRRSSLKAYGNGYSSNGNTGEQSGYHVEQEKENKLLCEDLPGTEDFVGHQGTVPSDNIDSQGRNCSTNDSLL
5-hydroxytryptamine receptor 2A (Homo sapiens), sequence (P28223 whole entry, looked up): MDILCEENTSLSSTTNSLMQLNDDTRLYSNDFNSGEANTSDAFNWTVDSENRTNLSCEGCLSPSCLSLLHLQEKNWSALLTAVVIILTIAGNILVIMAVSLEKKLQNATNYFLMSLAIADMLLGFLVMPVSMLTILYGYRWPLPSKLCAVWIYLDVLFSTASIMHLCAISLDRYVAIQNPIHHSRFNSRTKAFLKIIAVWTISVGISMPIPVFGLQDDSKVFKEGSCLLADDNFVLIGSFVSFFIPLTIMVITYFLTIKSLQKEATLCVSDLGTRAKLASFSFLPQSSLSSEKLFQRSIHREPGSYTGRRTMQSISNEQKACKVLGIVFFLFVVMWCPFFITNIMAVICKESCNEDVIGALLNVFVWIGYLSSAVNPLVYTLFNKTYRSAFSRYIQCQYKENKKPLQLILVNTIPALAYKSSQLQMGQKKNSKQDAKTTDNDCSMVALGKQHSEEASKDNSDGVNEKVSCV
KiSS-1 receptor (Homo sapiens), sequence (Q969F8 whole entry, looked up): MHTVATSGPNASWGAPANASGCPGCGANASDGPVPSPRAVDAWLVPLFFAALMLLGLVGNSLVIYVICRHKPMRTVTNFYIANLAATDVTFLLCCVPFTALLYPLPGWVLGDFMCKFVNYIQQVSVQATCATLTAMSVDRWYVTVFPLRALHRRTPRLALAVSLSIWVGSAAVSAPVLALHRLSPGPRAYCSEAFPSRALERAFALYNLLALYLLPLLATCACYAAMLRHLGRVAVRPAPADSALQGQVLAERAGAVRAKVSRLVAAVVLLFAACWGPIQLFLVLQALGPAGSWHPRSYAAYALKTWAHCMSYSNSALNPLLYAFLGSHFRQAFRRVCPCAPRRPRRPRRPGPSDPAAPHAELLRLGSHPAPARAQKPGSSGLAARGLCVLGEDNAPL
Muscarinic acetylcholine receptor M1 (Homo sapiens), sequence (P11229 whole entry, looked up): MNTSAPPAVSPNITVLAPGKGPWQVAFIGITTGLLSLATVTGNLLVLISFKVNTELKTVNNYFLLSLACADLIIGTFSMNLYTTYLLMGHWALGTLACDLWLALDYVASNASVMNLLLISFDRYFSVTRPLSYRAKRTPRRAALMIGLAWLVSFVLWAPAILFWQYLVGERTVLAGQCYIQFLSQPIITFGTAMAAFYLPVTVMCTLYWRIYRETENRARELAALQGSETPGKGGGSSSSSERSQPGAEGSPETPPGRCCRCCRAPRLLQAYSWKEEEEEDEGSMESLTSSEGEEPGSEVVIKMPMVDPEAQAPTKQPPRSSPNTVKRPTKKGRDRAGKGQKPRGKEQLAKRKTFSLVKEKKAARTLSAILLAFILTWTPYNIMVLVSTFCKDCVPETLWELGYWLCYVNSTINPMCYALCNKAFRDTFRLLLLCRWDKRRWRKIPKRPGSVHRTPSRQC
D(2) dopamine receptor (Homo sapiens), sequence (P14416 whole entry, looked up): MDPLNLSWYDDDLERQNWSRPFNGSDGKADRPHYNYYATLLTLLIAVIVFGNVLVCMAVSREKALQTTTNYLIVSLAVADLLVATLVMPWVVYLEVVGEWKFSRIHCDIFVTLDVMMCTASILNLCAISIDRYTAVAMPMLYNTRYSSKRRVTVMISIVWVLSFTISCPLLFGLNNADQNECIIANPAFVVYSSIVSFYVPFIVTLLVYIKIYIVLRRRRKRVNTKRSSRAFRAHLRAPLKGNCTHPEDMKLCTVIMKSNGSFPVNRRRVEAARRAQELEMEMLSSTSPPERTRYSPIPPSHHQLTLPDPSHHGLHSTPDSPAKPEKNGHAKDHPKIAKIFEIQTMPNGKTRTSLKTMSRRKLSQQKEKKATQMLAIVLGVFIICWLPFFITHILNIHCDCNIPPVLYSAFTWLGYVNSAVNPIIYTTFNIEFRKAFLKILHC

Compound	Potency [1]	Potency [2]	Potency [3]	Potency [4]	Potency [5]	Potency [6]	Potency [7]	Potency [8]	Potency [9]	Potency [10]	Potency [11]	Potency [12]	Potency [13]	Potency [14]	Potency [15]	Potency [16]	Potency [17]	Potency [18]	Potency [19]	outcome [20]
Cc1cccc2nccnc12	inactive	inactive	inactive	inactive	inactive	inactive	inactive	inactive	inactive	inactive	inactive	inactive	inactive	inactive	inactive	inactive	inactive			
CCCCOC(=O)C(C)CC (centres undefined)	inactive	inactive	inactive	inactive	inactive	inactive	inactive	inactive	inactive	inactive	inactive	inactive	inactive	inactive	inactive	inactive	inactive	inactive		
COc1ccc(OC)c(OC)c1	inactive	inactive	inactive	inactive	inactive	inactive	inactive	inactive	inactive	inactive	inactive	inactive	inactive	inactive	inactive	inactive	inactive	inactive		
O=C(c1ccco1)N1CCNCC1	inactive	inactive	inactive	inactive	inactive	inactive	inactive	inactive	inactive		inactive	inactive	inactive	inactive	inactive	inactive	inactive	inactive	inactive	
CCc1ccc(O)c(OC)c1	inactive	inactive	inactive	inactive	inactive	inactive	inactive	inactive	inactive	inactive	inactive	inactive	inactive	inactive	inactive	inactive	inactive	inactive		
OCC(CBr)(CBr)CBr	inactive	inactive	inactive	inactive	inactive	inactive	inactive	inactive	inactive	inactive	inactive	inactive	inactive	inactive	inactive	inactive	inactive	inactive		
COc1ccc(C(=O)Nc2ccccc2)cc1[N+](=O)[O-]	inactive	inactive	inactive	inactive	inactive	inactive	inactive	inactive	inactive		inactive	inactive			inactive	inactive	inactive	inactive		
CC1(C)CC(N)CC(C)(C)N1	inactive	inactive	inactive	inactive	inactive	inactive	inactive	inactive	inactive	inactive	inactive	inactive	inactive	inactive	inactive	inactive	inactive	inactive		
O=C(O)c1ccccc1NCCc1ccccc1	inactive	inactive	inactive		inactive	inactive	inactive	inactive		inactive	inactive	inactive		inactive	inactive	inactive	inactive	inactive		inactive
CCCCC(CC)C(=O)OC(C)C (centres undefined)	inactive	inactive	inactive	inactive	inactive	inactive	inactive	inactive	inactive	inactive	inactive	inactive		inactive	inactive	inactive	inactive	inactive		
CN(C)CCn1nnnc1SCC1=C(C(=O)O)N2C(=O)[C@@H](NC(=O)Cc3csc(N)n3)[C@H]2SC1	inactive	inactive	inactive	inactive	inactive	inactive	inactive	inactive	inactive	inactive	inactive	inactive	inactive	inactive		inactive	inactive			
COc1ccc2c(c1)C(=O)N(CCc1ccc(S(=O)(=O)NC(=O)NC3CCCCC3)cc1)C(=O)C2(C)C	inactive	inactive	inactive		inactive		inactive				inactive	inactive			inactive	inactive	inactive	inactive	inactive	inactive
CO[Si](OC)(OC)OC	inactive	inactive	inactive	inactive	inactive	inactive	inactive	inactive	inactive	inactive		inactive	inactive	inactive	inactive	inactive	inactive	inactive	inactive	
CCc1cc(Cc2cc(CC)cc(C(C)(C)C)c2O)c(O)c(C(C)(C)C)c1	13.7 µM (active)	inactive	inactive		inactive	inactive	inactive		inactive	inactive		inactive		inactive		inactive	inactive	inactive		inactive
